We go through 66 compounds from PubChem BioAssay AID1209 (Sanford-Burnham Center for Chemical Genomics, 2008).

Structures are written as SMILES. Screen size: about 190,000 compounds; about 810 (0.43%) were called active. Only a selection was taken, and actives are over-represented in it overall. A number with no mark means an inactive call. Cut-off read from the data, not from the text of the source: active = inhibition above about 50%; inactive = the rest.

The target of the assay is Mannose-6-phosphate isomerase (Homo sapiens) (UniProt P34949). The assay can be described thus: inhibitors of human PMI, primary screen, biochemical, fluorescence intensity, coupled assay (AID 1209).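 Note: plate controls were DMSO vehicle for no effect and wells lacking substrate for full effect.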 Particulars: purified PMI enzyme, at 20 µM, active compounds read high.
Chain of Mannose-6-phosphate isomerase (Homo sapiens) (P34949 whole entry, looked up): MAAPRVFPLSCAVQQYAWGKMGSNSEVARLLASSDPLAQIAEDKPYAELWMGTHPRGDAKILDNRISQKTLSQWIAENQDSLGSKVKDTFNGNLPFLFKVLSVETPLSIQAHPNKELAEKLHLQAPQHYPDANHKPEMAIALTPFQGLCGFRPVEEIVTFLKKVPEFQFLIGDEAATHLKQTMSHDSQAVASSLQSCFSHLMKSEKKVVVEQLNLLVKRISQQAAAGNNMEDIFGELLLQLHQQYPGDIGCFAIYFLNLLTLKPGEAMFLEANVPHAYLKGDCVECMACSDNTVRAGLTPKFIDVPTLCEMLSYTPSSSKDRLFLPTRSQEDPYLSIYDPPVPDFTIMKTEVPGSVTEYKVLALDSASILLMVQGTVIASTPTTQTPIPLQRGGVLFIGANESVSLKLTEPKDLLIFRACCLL
In general, inhibition refers to the drop in the measured response relative to a control, in per cent. In the case of `COC(=O)c1ccccc1NC(=O)c1sc(=S)n(C)c1N`, the inhibition is -14.8%.
Take `CC1CCCN(CCC(=O)c2ccc(Br)cc2)C1` (stereo unspecified): the inhibition is 60.1% (active).
Regarding `COC(=O)c1[nH]c2ccccc2c1NC(=O)CCN1CCN(C2CCCCC2)CC1`, the inhibition was 3.6%.
As for `COc1ccccc1NS(=O)(=O)c1cccc(NC(=O)c2ccc3ccccc3n2)c1`, the inhibition is 17.4%.
On to `Cc1ccc(S(=O)(=O)N2CCC(C(=O)N[C@H](C(=O)NCc3ccco3)C(C)C)CC2)cc1`, for which the inhibition was -3.1%.
The value for `O=S(=O)(c1ccc2c(c1)oc1ccccc12)N1CCOCC1` was 9.1%; that for `CCc1onc(C)c1C(=O)O` was -13.1%; that for `Cc1ccsc1/C=C/c1ccc2cccc(O)c2n1` was -6.3%.
For the compound `Cc1[nH]nc2c1C(c1ccco1)C(C#N)=C(N)O2` (stereo unspecified), the inhibition was -18%.
With `COc1ccc(C(=O)Nc2nc3c(s2)Cc2cc(OC)ccc2-3)cc1`, the inhibition was -2.4%.
The value for `Cc1nn(C)cc1C(=O)Nc1cc(Oc2ccc(Cl)cc2)cc([N+](=O)[O-])c1` was -2.9%.
In the case of `Cc1ccc2c(c1)CCCN2C(=O)c1ccco1`, the inhibition was 0.8%.
On to `Cc1ccc(Cl)cc1NC(=O)N[C@@H](C)C(=O)O`, for which the inhibition is -0.2%.
For `N#CC(C(=O)NC1CCCCC1)c1nc2ccccc2nc1N1CCN(c2ccc(F)cc2)CC1` (stereo unspecified), the inhibition was 7.4%.
Regarding `CC(=O)Nc1c(O)c2ccccc2[nH]c1=O`, the inhibition is 20.2%.
As for `COCC(C)N1C(=O)Cc2c1nc(N)c1c(N)nc(N3CCN(c4ccccc4F)CC3)c(C#N)c21` (stereo unspecified), the inhibition was 66.7% (active).
Consider `COc1cc(C(=O)OCC(=O)N(C)C)cc(NC(=O)c2ccco2)c1OC`, for which the inhibition was 5.7%.
For the compound `COc1ccc(N2CCC(CNS(=O)(=O)c3cccc(C(F)(F)F)c3)C2)cc1` (stereo unspecified), the inhibition is 65.5% (active).
Consider `N#Cc1nc(COc2ccccc2)oc1NCCCn1ccnc1`, for which the inhibition was 0.3%.
Regarding `Cc1ccc(CNC(=O)c2cncc(Br)c2)cc1`, the inhibition is 10.4%.
Regarding `Cc1ccsc1/C=C/C(=O)O`, the inhibition was -2.7%.
Regarding `O=C(NCc1cccnc1)c1ccc(COc2ccc3c(c2)CCC3)o1`, the inhibition was 11%.
The value for `Cc1nnc(Sc2cc(NCCCO)c([N+](=O)[O-])c3nonc23)s1` was 31.1%; that for `CCC(=O)NC(=S)Nc1ccc(NC(=O)COc2ccccc2)cc1` was 10.1%.
For the compound `CC(=O)N1CCc2c(sc(NC(=O)c3ccc([N+](=O)[O-])o3)c2C#N)C1`, the inhibition was 59% (active).
As to `COc1ccc(/C=N/N(Cc2ccccc2)c2ccccc2)cc1O`, the inhibition was 16.7%.
Regarding `Cc1nc2cc3c(cc2c(C)c1C(=O)OC(C)C)OCO3`, the inhibition was -5.2%.
`CCOc1cc(CNc2ccc(N3CCOCC3)cc2)cc(Br)c1OCC`: the inhibition was 6.4%.
As to `Cc1cc(C)cc(Nc2cc(=O)n(C3CCCCC3)c(=O)[nH]2)c1`, the inhibition was 12.2%.
The value for `O=C(Nc1cc(N2CCOCC2)ncn1)c1ccc(F)cc1` was 5.3%; that for `Fc1ccc(-c2nn3c(C4COc5ccccc5O4)nnc3s2)cc1` (stereo unspecified) was 7.6%.
For the compound `Cc1c(NC(=O)c2ccc(C(C)(C)C)cc2)cccc1[N+](=O)[O-]`, the inhibition was 7.4%.
In the case of `Cc1ccc(C2CC(=O)N3CN(Cc4ccco4)CSC3=C2C#N)cc1` (stereo unspecified), the inhibition was 29.7%.
Take `CC(C)NC(=O)C1CCN(C2CCN(Cc3nc4ccccc4s3)CC2)CC1`: the inhibition was 1.6%.
The value for `CC1=C/C(=N\OS(=O)(=O)c2ccccc2)C(C(C)C)=CC1=O` was 78.5% (active).
Next, `Cc1sc(NC(=O)Nc2ccccc2)c(C(N)=O)c1C`: 53.1% (active); `CCOc1cc(Cl)c(NC(C)=O)cc1OCC`: -3%.
The value for `Cc1ccccc1NC(=O)C1c2cccc[n+]2CC(=O)N1Cc1ccc2c(c1)OCO2` (stereo unspecified) was -17.8%; that for `COc1ccc(/C=N/NC(=O)c2ccccc2)cc1CN1CCN(c2ccc(F)cc2)CC1` was -6.3%.
Regarding `S=c1[nH]nc(C2COc3ccccc3O2)o1` (stereo unspecified), the inhibition was -16.3%.
With `O=C(Nc1cccc(O)c1)c1noc2c1CCCCC2`, the inhibition is -1.4%.
On to `Cc1ccc(O)c(C(=O)c2cnc3c(c2)CN(C)C(=O)N3)c1`, for which the inhibition was 3.7%.
As for `O=C(CSc1nnnn1-c1ccc(F)cc1)NC1CCCCC1`, the inhibition is 15.6%.
As for `CCOc1cc(-c2nc(C)c(C(C)=O)n2O)ccc1OCC(=O)Nc1ccc(F)cc1`, the inhibition is -3.7%.
The value for `O=C1NC(=O)/C(=C\c2ccc(O)cc2O)S1` was 53.5% (active); that for `Cc1nnsc1SCC(=O)O` was -12.4%; that for `O=C1c2ccccc2C(=O)N1CCc1c[nH]c2ccc(O)cc12` was 22.1%.
In the case of `Cc1cc(/N=C/N(C)C)on1`, the inhibition was 4.8%.
The value for `CCc1ccc(C(=O)COC(=O)CCc2nc3ccccc3c(=O)[nH]2)cc1` was -28.6%; that for `Cn1cnnc1SCC(=O)Nc1ccccc1F` was -2%; that for `CCOc1ccc(CNc2ccc(CNc3ncn[nH]3)cc2)cc1` was 9.7%.
For the compound `Oc1cccc(C=NCc2ccccc2)c1O`, the inhibition was 49.6%.
With `NNC(=O)CNc1cccc(Cl)c1`, the inhibition was -2.4%.
In the case of `Cc1ccc(NC(=O)c2ccc(N/N=C/c3cccc(O)c3)c([N+](=O)[O-])c2)cc1`, the inhibition was 5.1%.
Turning to `N=C1C(c2ccccc2)=C(O)CN1c1cccc(S(N)(=O)=O)c1`, the inhibition was 10.1%.
Regarding `CC(=O)Nc1cccc(C(=O)O)n1`, the inhibition was 6.7%.
In the case of `Cc1oc2c(O)c(O)ccc2c(=O)c1-c1cnn(-c2ccccc2)c1`, the inhibition was 79.5% (active).
Next, `CC(OC(=O)c1ccc2ncsc2c1)C(=O)NCc1ccccc1` (stereo unspecified): 15.5%.
For `CCOC(=O)N1CCN(C(=O)C2CCN(S(=O)(=O)N(CC)CC)CC2)CC1`, the inhibition was -12%.
For the compound `CN1C(=O)/C(=C\C=C2/CCCN2C)N(C)C1=S`, the inhibition is 53.2% (active).
On to `O=c1c(O[C@@H]2O[C@H](CO)[C@@H](O)[C@H](O)[C@H]2O)c(-c2ccc(O)c(O)c2)oc2cc(O)cc(O)c12`, for which the inhibition is 62.8% (active).
As for `CC[n+]1ccc(C)c2cc(P(=O)(c3ccccc3)c3ccccc3)ccc21`, the inhibition is -16%.
Next, `Oc1cccc(/C=N/NC(=S)Nc2cccnc2)c1O`: 55.6% (active); `CCOc1ccc(CCNC(=O)COC(=O)c2cccc(OC)c2O)cc1OCC`: 5.3%; `NC(=O)C1=C[C@H](c2coc3ccccc3c2=O)C[C@H](OCc2ccc(CO)cc2)O1`: -2.4%.
As for `O=C(O)CC(NC(=O)COc1ccc(Cl)cc1Cl)C(=O)O` (stereo unspecified), the inhibition is 4.9%.
